Source: PubChem BioAssay
The source made the active and inactive calls.

How the values were obtained:
Albumin (Bos taurus) = Albumin (Bos taurus) (UniProt P02769); assay: compounds binding labelled BSA control protein – biochemical, small-molecule microarray, Alexa647 label, 635/667 nm fluorescence, artefact control for SMM control protein annotation, profiling panel (AID 1118); conditions: BSA-A647 binding, fluorescence 635 nm, higher = more signal;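 further: score merges 667 nm emission intensity and signal-to-noise per printed compound spot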
Chain of Albumin (Bos taurus) (P02769 whole entry, looked up): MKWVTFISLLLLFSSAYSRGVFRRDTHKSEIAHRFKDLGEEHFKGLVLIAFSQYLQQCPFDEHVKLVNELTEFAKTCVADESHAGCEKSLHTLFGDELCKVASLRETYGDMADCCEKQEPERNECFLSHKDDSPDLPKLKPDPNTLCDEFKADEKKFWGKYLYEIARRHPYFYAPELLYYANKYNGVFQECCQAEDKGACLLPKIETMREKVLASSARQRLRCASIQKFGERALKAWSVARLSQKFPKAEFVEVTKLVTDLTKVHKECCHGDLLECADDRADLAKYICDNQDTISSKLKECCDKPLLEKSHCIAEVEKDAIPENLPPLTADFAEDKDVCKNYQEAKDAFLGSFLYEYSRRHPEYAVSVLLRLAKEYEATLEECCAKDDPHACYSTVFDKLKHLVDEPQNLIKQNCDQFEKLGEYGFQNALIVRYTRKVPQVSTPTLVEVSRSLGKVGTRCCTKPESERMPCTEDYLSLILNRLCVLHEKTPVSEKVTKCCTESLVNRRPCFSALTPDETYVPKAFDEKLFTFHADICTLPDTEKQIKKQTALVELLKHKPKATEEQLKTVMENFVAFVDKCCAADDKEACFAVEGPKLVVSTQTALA

[1] = probe aXIP binding to arrayed compounds – biochemical, NeuroSMM set, 635/667 nm fluorescence, primary screen (AID 1119); conditions: small-molecule microarray, higher = more signal, called active from +8 up or from −8 down;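 further: probe is the protein aXip251-270 applied at 1 µg/mL to compound-printed slides; binding of probe to printed compounds measured as 667 nm fluorescence plus signal to noise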
[2] = probe aNOTCH3 binding on compound microarray – biochemical, small-molecule microarray, 635/667 nm fluorescence, primary screen (AID 1120); conditions: higher = more signal;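 further: probe is a biotin-tagged antibody raised against NOTCH3 rather than NOTCH3 protein; score merges spot fluorescence near 667 nm with spot signal to noise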
[3] = probe aNOTCH2 binding on compound microarray – biochemical, small-molecule microarray, 635/667 nm fluorescence, primary screen (AID 1121); conditions: higher = more signal;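 further: score merges feature fluorescence read at 667 nm with its signal to noise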
[4] = molecular target: Carbonic anhydrase 2 (Homo sapiens) (UniProt P00918); assay: compounds binding carbonic anhydrase 2 – biochemical, small-molecule microarray, Alexa647-labelled CAII, profiling panel (AID 1122); conditions: CAII-A647 binding fluorescence, higher = more signal
[5] = COS7 lysate on small-molecule microarray, probe aHis, 635 nm (AID 1123); conditions: COS7 cell lysate, fluorescence, higher = more signal;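 further: z-score combines 667nm fluorescence intensity with signal-to-noise per printed compound spot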
[6] = probe aLAP1 signal on lysate-treated microarray – cell lysate, small-molecule microarray, COS7 lysate, primary screen (AID 1124); conditions: probe aLAP1, fluorescence, higher = more signal;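 further: lysate comes from COS7 cells expressing LAP1 and is applied at 0.3 µg/mL; score merges spot fluorescence near 667 nm with signal-to-noise over triplicate slides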
Sam68 (KHDRBS1) = assay: compounds binding KHDRBS1 protein – biochemical, small-molecule microarray, 635 nm fluorescence, primary screen (AID 1125); conditions: higher = more signal;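 further: score merges 667 nm channel intensity with signal to noise over triplicate slides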
[7] = tested on: Chordin-like protein 2 (CHRDL2); assay: compounds binding chordin-like 2 – biochemical, small-molecule microarray, 635 nm fluorescence, primary screen (AID 1126); conditions: fluorescence 635 nm, higher = more signal;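 further: printed compound slides probed with Chrdl2 protein at 4 µg/mL for 1 h at 4 C; score merges 667 nm emission intensity with signal to noise over three replicate slides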
[8] = molecular target: Concanavalin-A (Canavalia ensiformis) (UniProt P02866); assay: compounds binding concanavalin A lectin – biochemical, small-molecule microarray, Alexa647 label, 635 nm, artefact control for SMM control protein annotation, primary screen (AID 1127); conditions: ConA-A647 binding fluorescence, higher = more signal;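 further: z combines 667 nm emission intensity with signal-to-noise across three replicate slides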
Chain of Concanavalin-A (Canavalia ensiformis) (P02866 whole entry, looked up): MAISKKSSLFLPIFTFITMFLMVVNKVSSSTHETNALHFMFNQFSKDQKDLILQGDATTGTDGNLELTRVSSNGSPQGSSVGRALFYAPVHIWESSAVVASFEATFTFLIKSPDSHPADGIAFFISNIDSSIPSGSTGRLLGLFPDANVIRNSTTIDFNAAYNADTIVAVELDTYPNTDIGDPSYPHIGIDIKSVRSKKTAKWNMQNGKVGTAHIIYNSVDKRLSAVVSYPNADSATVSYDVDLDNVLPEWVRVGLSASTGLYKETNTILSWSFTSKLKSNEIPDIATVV

[9] = compounds binding Alexa647 anti-His antibody – biochemical, small-molecule microarray, 635 nm fluorescence, artefact control for SMM control protein annotation, primary screen (AID 1128); conditions: higher = more signal;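 further: score merges feature fluorescence with signal-to-noise for each printed compound spot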
[10] = tested on: Human papillomavirus type 1a E7 protein (residues 1-88); assay: HPV1a E7 small-molecule binders, primary screen, biochemical, small-molecule microarray, residues 1-88, 635 nm (AID 1129); conditions: small-molecule microarray binding, fluorescence 635 nm; higher = more signal
[11] = molecular target: Focal adhesion kinase 1 (Homo sapiens) (UniProt Q05397); assay: PTK2 protein binding on printed compound slides – biochemical, small-molecule microarray, 635/667 nm fluorescence, BSA, DTT, primary screen (AID 1130); conditions: 635 nm fluorescence, higher = more signal;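 further: composite of spot emission at 667 nm and signal to noise over triplicate slides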
Chain of Focal adhesion kinase 1 (Homo sapiens) (Q05397 whole entry, looked up): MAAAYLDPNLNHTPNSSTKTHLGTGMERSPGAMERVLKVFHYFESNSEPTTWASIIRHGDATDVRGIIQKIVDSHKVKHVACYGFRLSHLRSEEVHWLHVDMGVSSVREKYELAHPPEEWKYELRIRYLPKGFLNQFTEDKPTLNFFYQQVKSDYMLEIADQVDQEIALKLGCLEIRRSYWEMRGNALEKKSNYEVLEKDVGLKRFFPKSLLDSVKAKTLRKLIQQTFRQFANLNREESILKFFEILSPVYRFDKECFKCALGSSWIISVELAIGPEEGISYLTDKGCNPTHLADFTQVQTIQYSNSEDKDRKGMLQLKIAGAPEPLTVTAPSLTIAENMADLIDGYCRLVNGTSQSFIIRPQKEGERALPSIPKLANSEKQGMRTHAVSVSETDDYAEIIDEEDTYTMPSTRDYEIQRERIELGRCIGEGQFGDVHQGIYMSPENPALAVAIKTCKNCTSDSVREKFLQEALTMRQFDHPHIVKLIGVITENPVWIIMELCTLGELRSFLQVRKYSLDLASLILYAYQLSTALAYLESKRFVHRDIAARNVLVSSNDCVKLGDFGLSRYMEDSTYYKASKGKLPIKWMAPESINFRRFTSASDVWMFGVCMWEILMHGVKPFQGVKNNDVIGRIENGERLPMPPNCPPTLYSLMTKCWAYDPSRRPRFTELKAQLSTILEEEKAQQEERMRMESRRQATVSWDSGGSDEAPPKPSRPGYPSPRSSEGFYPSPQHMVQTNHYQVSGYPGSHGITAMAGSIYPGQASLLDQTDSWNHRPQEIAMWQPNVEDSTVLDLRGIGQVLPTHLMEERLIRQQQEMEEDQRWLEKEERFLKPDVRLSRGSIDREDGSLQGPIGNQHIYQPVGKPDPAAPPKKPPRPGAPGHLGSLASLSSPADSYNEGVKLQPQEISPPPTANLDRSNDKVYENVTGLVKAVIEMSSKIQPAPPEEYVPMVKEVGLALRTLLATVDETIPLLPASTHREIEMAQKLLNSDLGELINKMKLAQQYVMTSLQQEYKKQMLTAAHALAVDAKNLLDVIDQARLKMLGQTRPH

[12] = tested on: Fibrinogen (Alexa647-labelled); assay: Alexa647-fibrinogen binding to printed small molecules – biochemical, small-molecule microarray, 635/667 nm fluorescence, artefact control for SMM control-protein annotation, profiling panel (AID 1131); conditions: fibrinogen-A647 binding fluorescence, higher = more signal;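 further: z-score merges 667 nm fluorescence with per-spot signal-to-noise over triplicate slides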
[13] = molecular target: Follistatin (Homo sapiens) (UniProt P19883); assay: FST protein binding to printed compounds – biochemical, small-molecule microarray, 635/667 nm fluorescence, primary screen (AID 1132); conditions: 635 nm fluorescence, higher = more signal
Chain of Follistatin (Homo sapiens) (P19883 whole entry, looked up): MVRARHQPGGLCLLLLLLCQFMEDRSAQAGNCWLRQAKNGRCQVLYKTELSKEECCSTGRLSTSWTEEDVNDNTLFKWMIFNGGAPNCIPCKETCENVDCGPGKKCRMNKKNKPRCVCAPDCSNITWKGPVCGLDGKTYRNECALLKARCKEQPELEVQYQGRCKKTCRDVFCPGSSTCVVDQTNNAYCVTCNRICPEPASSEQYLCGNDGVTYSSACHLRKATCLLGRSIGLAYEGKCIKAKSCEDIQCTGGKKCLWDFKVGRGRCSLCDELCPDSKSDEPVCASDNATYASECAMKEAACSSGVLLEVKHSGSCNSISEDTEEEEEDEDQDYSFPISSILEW

[14] = molecular target: Fibroblast growth factor 2 (Homo sapiens) (UniProt P09038); assay: basic fibroblast growth factor binding to printed compounds – biochemical, small-molecule microarray, 635/667 nm fluorescence, primary screen (AID 1133); conditions: FGF2, fluorescence 635/667, higher = more signal
Chain of Fibroblast growth factor 2 (Homo sapiens) (P09038 whole entry, looked up): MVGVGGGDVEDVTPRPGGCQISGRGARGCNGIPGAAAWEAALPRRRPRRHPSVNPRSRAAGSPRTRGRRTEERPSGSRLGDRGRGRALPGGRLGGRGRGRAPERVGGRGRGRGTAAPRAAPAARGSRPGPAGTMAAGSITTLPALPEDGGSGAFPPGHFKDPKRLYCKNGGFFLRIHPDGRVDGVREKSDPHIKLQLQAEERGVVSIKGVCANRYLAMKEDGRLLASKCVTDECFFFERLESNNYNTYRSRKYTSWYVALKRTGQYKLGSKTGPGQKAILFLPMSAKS

[15] = JC-1 mitochondrial potential readout, lung cancer cells – cell-based, A549, JC-1 fluorescence, basal, 24 h, 100 nL, profiling panel (AID 1138); conditions: higher = more signal;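 further: A549 lung adenocarcinoma cells under basal conditions with no added stimulus; test concentration not given here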
Lefty1 = Lefty1 protein binding to printed compounds – biochemical, small-molecule microarray, 635/667 nm fluorescence, primary screen (AID 1139); conditions: fluorescence 635/667, higher = more signal
[16] = tested on: wheat germ agglutinin (Triticum aestivum), Alexa647-labelled; assay: Alexa647-WGA lectin binding to printed small molecules – biochemical, small-molecule microarray, 635/667 nm fluorescence, artefact control for SMM control-protein annotation, profiling panel (AID 1140); conditions: WGA-A647 binding, 635 nm fluorescence, higher = more signal;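 further: score merges 667 nm feature emission with signal to noise over triplicate slides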
[17] = molecular target: Luciferin 4-monooxygenase (Photinus pyralis) (UniProt P08659); assay: inhibition of purified Photinus pyralis luciferase – biochemical, luminescence, purified enzyme, 2006 set, primary screen (AID 1141); conditions: purified firefly luciferase, SteadyGlo luminescence, 30 min; higher = more signal, called active from +8 up or from −8 down;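 further: cell-free assay with purified firefly luciferase at 100 ng per well in PBS; test concentration not given here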
Chain of Luciferin 4-monooxygenase (Photinus pyralis) (P08659 whole entry, looked up): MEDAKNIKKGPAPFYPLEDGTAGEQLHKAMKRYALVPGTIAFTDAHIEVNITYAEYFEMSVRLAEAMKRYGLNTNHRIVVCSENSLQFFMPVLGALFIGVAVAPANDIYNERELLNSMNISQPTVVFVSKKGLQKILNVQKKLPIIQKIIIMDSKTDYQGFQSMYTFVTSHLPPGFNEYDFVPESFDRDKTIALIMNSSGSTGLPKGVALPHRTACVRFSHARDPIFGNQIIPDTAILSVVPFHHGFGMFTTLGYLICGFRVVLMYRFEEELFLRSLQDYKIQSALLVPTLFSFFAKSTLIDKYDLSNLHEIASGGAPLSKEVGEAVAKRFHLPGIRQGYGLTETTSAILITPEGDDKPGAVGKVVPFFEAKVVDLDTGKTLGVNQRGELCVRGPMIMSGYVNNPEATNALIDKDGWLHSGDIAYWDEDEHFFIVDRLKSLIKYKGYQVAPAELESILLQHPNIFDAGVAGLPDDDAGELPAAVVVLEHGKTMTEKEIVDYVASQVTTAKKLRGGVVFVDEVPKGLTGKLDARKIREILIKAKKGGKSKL

SMILES | composite z-score (Albumin (Bos taurus)) | composite Z-score [1] | composite z-score [2] | composite z-score [3] | composite z-score [4] | composite z-score [5] | composite z-score [6] | composite z-score (Sam68 (KHDRBS1)) | composite z-score [7] | composite z-score [8] | composite z-score [9] | composite z-score [10] | composite z-score [11] | composite z-score [12] | composite z-score [13] | composite z-score [14] | z-score [15] | composite z-score (Lefty1) | composite z-score [16] | z-score [17]
CC(C)C(=C=CC[C@H](O)c1ccc(OCCO)cc1)C[C@H](O)COCc1ccccc1 | 0.394 | 0.813 (inactive) | 0.0522 | -0.179 | 0.508 | 1.43 | 1.04 | 1.3 | 0.433 | 0.673 | 1.73 | 1.18 | -0.0245 | 0.749 | 1.31 | 1.03 | 2.47 | 0.795 | 0.325 | -2.55 (inactive)
CCN(CC)c1ccc(N2CC=CC34O[C@@H]5C=CCOC(=O)[C@@H]5[C@H]3C(=O)N(C(CO)C(C)C)[C@@H]4C2=O)cc1 (stereo not given in full) | -0.819 | 0.316 (inactive) | -0.405 | -0.104 | -0.604 | -0.408 | 0.23 | -0.635 | -0.42 | -0.374 | -1.59 | -1.27 | -0.596 | -0.236 | -0.529 | -0.208 | 1.39 | -0.771 | -1.13 | -0.638 (inactive)
CC(C)C[C@@H]1NC(=O)[C@@]23C(=O)N[C@@H](Cc4ccccc4)C2[C@H](C)[C@@]2(C)O[C@H]2C3/C=C/C/C=C\CNC(=O)[C@H](Cc2ccccc2)NC1=O (stereo not given in full) | 0.533 | 0.376 (inactive) | -0.0881 | -0.128 | 0.848 | 0.138 | 0.379 | 0.456 | -0.0794 | 0.313 | 2.15 | 0.284 | -0.0582 | 0.894 | 0.515 | 0.31 | 1.22 | 0.321 | 0.994 | -0.755 (inactive)
Cc1ccc(N2C(=O)c3ccccc3[C@](C)(C(=O)NC3CC3)[C@@H]2c2ccc(CO)cc2)nc1 | -0.0191 | 0.186 (inactive) | -0.132 | -0.0698 | 0.78 | 0.529 | 1.18 | -0.501 | 0.407 | -0.816 | -0.373 | -0.644 | -0.0892 | -0.777 | 1.22 | 0.373 | 1.13 | -0.105 | 0.618 | -1.5 (inactive)
C#CCN1C(C(=O)OCC)OC[C@H]1c1ccccc1 (stereo not given in full) | -0.0202 | 0.369 (inactive) | -0.128 | -0.0861 | -0.0406 | 4.71 | 0.847 | 0.487 | 0.602 | 0.303 | 0.264 | -0.334 | 5.01 | 0.559 | 0.552 | 0.469 | 0.833 | 0.732 | 0.299 | -0.547 (inactive)
COC(=O)C(CC#Cc1ccc2c(c1)[C@]1(C(=O)N2)[C@H](c2ccccc2OCCO)N2[C@H](c3ccccc3)[C@H](c3ccccc3)OC(=O)[C@H]2[C@@H]1C(=O)N1CCCCCCC1)C(=O)OC | -0.314 | 8.74 (active) | 2.02 | 1.1 | 1.03 | 4.9 | 1.41 | 1.33 | 1.66 | 0.773 | 0.925 | 1.35 | 4.83 | 0.0834 | 1.56 | -0.0426 | 0.547 | 1.73 | 1.66 | -1.08 (inactive)
COCCOC(=O)N1C(=O)[C@@]2(c3cc(C#CCNC(N)=O)ccc31)[C@H](c1ccccc1OCCO)N1[C@H](c3ccccc3)[C@H](c3ccccc3)OC(=O)[C@H]1[C@@H]2C(=O)Nc1nc2ccccc2s1 | 0.598 | 0.564 (inactive) | -0.0391 | -0.0817 | 0.439 | 0.862 | 0.292 | 1.12 | 0.0611 | 1.03 | 0.3 | 0.965 | 0.374 | 0.283 | 1.17 | 0.271 | -2.07 | 0.591 | 1.04 | -1.87 (inactive)
COCCCN1C(=O)[C@@]2(Cc3ccccc31)c1ccccc1C(=O)N(Cc1ccccc1Cl)[C@H]2c1ccc(CO)cc1 | -0.538 | -0.17 (inactive) | -0.126 | -0.162 | 0.106 | -0.0024 | 0.179 | 0.0462 | -0.272 | 0.0915 | -1.15 | -1.53 | -0.557 | -0.358 | -0.45 | -0.0761 | 0.83 | -0.348 | -1.02 | -1.13 (inactive)
C=C(COC)/C(=C/C[C@H](OC(C)=O)c1cccc(OCCO)c1)c1cc(C(=O)OC)ccc1OC | -0.169 | 0.211 (inactive) | -0.0414 | -0.0649 | 0.656 | 0.193 | -0.219 | 0.705 | 1.25 | -0.0821 | 0.349 | -0.131 | -0.402 | -0.488 | 1.51 | 1.4 | -0.0205 | 1.72 | -1.08 | -0.727 (inactive)
COc1ccc([Si](C)(C)[C@@H]2[C@@H](CC(=O)N3CCC[C@H]3CO)O[C@]3(C(=O)N(Cc4ccc(N5CCC5=O)cc4)c4ccccc43)[C@H]2C)cc1 | -0.82 | 0.566 (inactive) | 0.0026 | -0.0624 | 0.415 | 1.05 | -0.31 | 1.31 | 0.183 | 1.08 | 2.01 | 1.13 | 0.983 | 0.406 | 0.712 | 0.589 | 1.55 | 1.04 | 0.0389 | -1.45 (inactive)
COCCOC(=O)N1C(=O)[C@@]2(c3cc(C#CCNC(N)=O)ccc31)[C@H](C(=O)NC[C@H](O)c1ccccc1)[C@H]1C(=O)O[C@H](c3ccccc3)[C@H](c3ccccc3)N1[C@@H]2c1ccc(O)cc1 | 0.348 | 0.239 (inactive) | -0.0044 | -0.104 | 0.0718 | 1.14 | 1.01 | 0.928 | -0.474 | 1.02 | 0.95 | 0.502 | 0.492 | 0.651 | 1.35 | 0.674 | -0.175 | 0.16 | 0.436 | -1.48 (inactive)
